The record followed here is PubChem BioAssay (NCI).

About 83,000 compounds went through this panel and 20% of them were active in at least one assay; those are over-represented in the sample as a whole.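 Method: cells in 96-well plates; compound added at one concentration; 48 h incubation; percent growth measured; values under 10 scored active.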 Values without a mark were called inactive. The source made the active and inactive calls.

Test in all cases: NCI-60 one-dose screen, 48 h (100 = growth as untreated, 0 = no growth, -100 = all killed)
For one assay, the system named is SK-MEL-2 melanoma. The note with it: 10 µM unless noted.
Another assay has as its system EKVX NSCLC. The note with it: 10 µM unless noted.
The test system of a further assay is SN12C renal. The note with it: 10 µM unless noted.
The subject of the next assay is UO-31 renal. The note with it: 10 µM unless noted.
A further assay relates to TK-10 renal. The note with it: 10 µM unless noted.
The subject of a further assay is ACHN renal. The note with it: 10 µM unless noted.
The test system of the next assay is CAKI-1 renal. The note with it: 10 µM unless noted.
The next assay relates to A498 renal. The note with it: 10 µM unless noted.
A further assay has as its system CCRF-CEM leukemia. The note with it: 10 µM unless noted.
A further assay has as its system MOLT-4 leukemia. The note with it: 10 µM unless noted.
The next assay relates to SR leukemia. The note with it: 10 µM unless noted.
Another assay relates to RPMI-8226 leukemia. The note with it: 10 µM unless noted.
The subject of a further assay is OVCAR-8 ovarian. The note with it: 10 µM unless noted.
Another assay has as its system OVCAR-5 ovarian. The note with it: 10 µM unless noted.
A further assay relates to OVCAR-4 ovarian. The note with it: 10 µM.
A further assay deals with SK-OV-3 ovarian. The note with it: 10 µM unless noted.
The next assay has as its system OVCAR-3 ovarian. The note with it: 10 µM unless noted.
In another assay the test system is HS 578T breast. The note with it: 10 µM unless noted.
The test system of another assay is NCI/ADR-RES ovarian. The note with it: 10 µM unless noted.
A further assay concerns IGROV1 ovarian. The note with it: 10 µM unless noted.

Take `CCN(CC)CCSC(=O)C(O)(c1ccccc1)C1CCCC1` (stereo unspecified): the growth in the assay on SK-MEL-2 melanoma was 106%; in the assay with EKVX NSCLC it was 120%; with SN12C renal it was 99.8%; in the assay on UO-31 renal, 78.1%; in the assay with TK-10 renal, 120%; with ACHN renal, 105%. The growth with CAKI-1 renal is 92%; with A498 renal it was 95.7%; with CCRF-CEM leukemia, 118%; in the assay with MOLT-4 leukemia, 91.3%; with SR leukemia, 96.7%; in the assay on RPMI-8226 leukemia, 109%. Moreover, the growth in the assay on OVCAR-8 ovarian is 97.8%; with OVCAR-5 ovarian, 94.6%; with OVCAR-4 ovarian it was 119%; with SK-OV-3 ovarian it was 113%; in the assay with OVCAR-3 ovarian, 121%; in the assay with HS 578T breast, 110%. Moreover, the growth in the assay with NCI/ADR-RES ovarian is 84.5%.

Turning to `COc1ccc(OC)c(NC=O)c1`, the growth with SK-MEL-2 melanoma was 116%; with EKVX NSCLC, 101%; in the assay with SN12C renal, 107%; with UO-31 renal, 92%; with TK-10 renal, 102%; with ACHN renal, 106%. Besides, the growth in the assay on CAKI-1 renal is 95.7%; in the assay on A498 renal it was 103%; in the assay with CCRF-CEM leukemia, 127%; with MOLT-4 leukemia it was 88.2%; in the assay on SR leukemia it was 83.3%; with RPMI-8226 leukemia, 127%. Moreover, the growth with OVCAR-8 ovarian is 104%; in the assay on OVCAR-5 ovarian, 108%; with OVCAR-4 ovarian it was 103%; with SK-OV-3 ovarian it was 110%; in the assay on OVCAR-3 ovarian, 117%; in the assay with HS 578T breast it was 106%. Further, the growth in the assay with NCI/ADR-RES ovarian was 109%.

Take `NC(=O)c1c(NC(=O)COC(=O)Cc2ccccc2F)sc2c1CCC2`: the growth in the assay with SK-MEL-2 melanoma is 99.9%; in the assay with EKVX NSCLC it was 101%; with SN12C renal, 109%; with UO-31 renal it was 72.6%; with TK-10 renal it was 124%; in the assay on ACHN renal, 109%. The growth with CAKI-1 renal is 99%; in the assay on A498 renal, 117%; in the assay on CCRF-CEM leukemia, 108%; in the assay with MOLT-4 leukemia it was 86.6%; in the assay with SR leukemia it was 125%; in the assay on RPMI-8226 leukemia, 130%. In addition, the growth in the assay on OVCAR-8 ovarian was 39.4%; with OVCAR-5 ovarian, 111%; with OVCAR-4 ovarian, 114%; with SK-OV-3 ovarian it was 104%; with OVCAR-3 ovarian, 112%; in the assay on HS 578T breast it was 109%. For the same molecule, the growth in the assay with NCI/ADR-RES ovarian is 110%.

As to `CCCCCCCCN(CCCCCCCC)CC(O)c1ccc(Cl)c(C)c1Cl` (stereo unspecified), the growth was 123% in the assay with SK-MEL-2 melanoma; 99.4% in the assay on EKVX NSCLC; 84% in the assay on SN12C renal; 45.1% in the assay with UO-31 renal; 94.6% in the assay on TK-10 renal; 74.7% with ACHN renal. For the same molecule, the growth with CAKI-1 renal was 72.5%; in the assay on A498 renal, 70.7%; in the assay with CCRF-CEM leukemia, 78%; in the assay with MOLT-4 leukemia, 91.4%; in the assay with SR leukemia, 52.6%; with RPMI-8226 leukemia, 72.8%. Moreover, the growth in the assay on OVCAR-8 ovarian is 93.6%; in the assay on OVCAR-5 ovarian, 84.1%; in the assay on OVCAR-4 ovarian, 93.5%; in the assay with SK-OV-3 ovarian, 77.5%; with OVCAR-3 ovarian, 88.9%; in the assay on NCI/ADR-RES ovarian it was 89.6%.

With `Cc1ccc(S(=O)(=O)Oc2ccc([N+](=O)[O-])cc2[N+](=O)[O-])cc1`, the growth is 78.8% in the assay with SK-MEL-2 melanoma; 101% in the assay with EKVX NSCLC; 32.7% in the assay on SN12C renal; 73.6% in the assay with UO-31 renal; 110% in the assay with TK-10 renal; 104% in the assay on ACHN renal. In addition, the growth with CAKI-1 renal was 82.3%; in the assay with A498 renal, 94.3%; with CCRF-CEM leukemia it was 23%; in the assay on MOLT-4 leukemia it was 54.2%; with SR leukemia, 56.6%; with RPMI-8226 leukemia, 53.2%. Moreover, the growth in the assay on OVCAR-8 ovarian is 78.8%; with OVCAR-5 ovarian it was 111%; in the assay with OVCAR-4 ovarian, 63.6%; in the assay on SK-OV-3 ovarian, 119%; in the assay on OVCAR-3 ovarian, 107%; in the assay with HS 578T breast, 123%. For the same molecule, in the assay on NCI/ADR-RES ovarian, the growth was 85.1%.

On to `O=C(N/N=C/c1ccc([N+](=O)[O-])cc1)c1ccc(Br)o1`, for which the growth was 33.6% in the assay on SK-MEL-2 melanoma; 112% in the assay on EKVX NSCLC; 102% with SN12C renal; -17.5% (active) with UO-31 renal; 131% with TK-10 renal; 107% in the assay with ACHN renal. The growth with CAKI-1 renal was 106%; in the assay with A498 renal, 116%; in the assay on CCRF-CEM leukemia it was 99.5%; in the assay with MOLT-4 leukemia it was 123%; in the assay with SR leukemia, 106%; in the assay on RPMI-8226 leukemia, 72%. Moreover, the growth in the assay with OVCAR-8 ovarian was 71.8%; in the assay with OVCAR-5 ovarian, 104%; in the assay on OVCAR-4 ovarian, 99.8%; in the assay on SK-OV-3 ovarian it was 79.3%; with OVCAR-3 ovarian, 121%; with HS 578T breast, 127%. Besides, the growth in the assay with NCI/ADR-RES ovarian was 99.6%.

Regarding `COc1ccc(-c2cc(-c3ccccc3)nc(NCCNc3ccnc4cc(Cl)ccc34)n2)cc1`, the growth in the assay on SK-MEL-2 melanoma is -77.3% (active); in the assay with EKVX NSCLC, -88.1% (active); in the assay on SN12C renal it was -92.9% (active); in the assay with UO-31 renal it was -91.9% (active); in the assay on TK-10 renal, -81.7% (active); with ACHN renal it was -94.2% (active). In addition, the growth is -86.5% (active) in the assay with CAKI-1 renal; 5.73% (active) in the assay with A498 renal; -30.7% (active) with CCRF-CEM leukemia; -44.4% (active) with MOLT-4 leukemia; -7.13% (active) with SR leukemia; -34.4% (active) in the assay on RPMI-8226 leukemia. In addition, the growth in the assay with OVCAR-8 ovarian is -60.2% (active); with OVCAR-5 ovarian, -96.6% (active); in the assay with OVCAR-4 ovarian, -48.8% (active); in the assay on IGROV1 ovarian it was -74.1% (active); in the assay on OVCAR-3 ovarian it was -82.6% (active); in the assay with HS 578T breast, -53.9% (active). For the same molecule, the growth in the assay on NCI/ADR-RES ovarian was -71.9% (active).

For the molecule `CCCc1cc2cc(-n3nc(C)c4c3CC(C)(C)CC4=O)cc(NC3CCSCC3)c2c(=O)[nH]1`, the growth is 71.6% in the assay with SK-MEL-2 melanoma; 76.4% in the assay with EKVX NSCLC; 39.8% with SN12C renal; 61% in the assay with UO-31 renal; 43.4% with TK-10 renal; 38.5% in the assay with ACHN renal. The growth in the assay on CAKI-1 renal is 68.8%; in the assay on A498 renal it was 71.4%; with CCRF-CEM leukemia it was 100%; in the assay with MOLT-4 leukemia, 49.8%; in the assay on SR leukemia, 33.8%; with RPMI-8226 leukemia it was 49.9%. The growth is 79% in the assay with OVCAR-8 ovarian; 97% in the assay on OVCAR-5 ovarian; 97.5% in the assay on OVCAR-4 ovarian; 74.1% in the assay on IGROV1 ovarian; 87% in the assay with OVCAR-3 ovarian; 79.2% with HS 578T breast. Further, the growth with NCI/ADR-RES ovarian is 82.2%.
